The values that follow come from the supplement of paper PMC6555819.

In the assay the test system is VDR:RXRa (NR concentration 270 nM, RXRa partner concentration 90 nM). Put plainly: PBM binding z-score (relative to random genomic background probes); higher = stronger binding; sequences stand for … in GC…GCGATTGACAGCGTAGAATGAAGG
How it is done:
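Protein-binding microarray (Agilent 4x180K custom design, double-stranded 60-nt probes: 5' GC cap, 34-nt variable region, 24-nt constant primer region; full probe sequence given). Purified or IVT nuclear receptor:RXRα heterodimers (3:1 NR:RXRα, mostly 270:90 nM) or homodimers were incubated for 1 h in PBS with 2% milk and no ligand, then detected with Alexa488 antibodies. Fluorescence from o1-orientation probes (~5 replicates averaged) was converted to z-scores against 500 random hg19 background probes. Variable regions are seed direct-repeat (DR0–DR5) sites, all their single-nucleotide variants and half-site ablations.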
For the sequence CCTTACGGGTTACTGACAGGTTATAGCATTTGGA, the PBM binding z-score worked out at 0.637. With ATCTCTAGCTAACCAAGTTCAGTGAATGCCGAAC the figure was 1.42; with CCGACTGGGCCATAAGGTTACCATAAGCCAGCCC, 0.0236. With ACTGGTTGGTCAGCTGAGGTCACACACAATTCGG, the PBM binding z-score is 4.57. ACAGACAGGTGAATGAAGGTAACTCAGCTGGACG gave a PBM binding z-score of -0.131.

CGAACGAGGGCATGAGGTGATAGCAAATGCCGAT returned a PBM binding z-score of 0.93.

For the sequence CGTCAAAGTTCAACTAAGGAAACGTAAAGCACGC, the PBM binding z-score stood at 4.16. The value for ACTAGCAGGCCAAGGGTCACTCAGGATTAGTCCG was 3.03; that for CAAACTAGGTCGCCGGAAGGTCAAAGTCCGCATG was 4.5; that for CGTCCAAGGTGAGAGAGGTCAGTGAATGCCGAGT was 5.51. The value for GCGACTGGGGCAAAGCAGGTTACCATAAGGTTGG was 0.149; that for CCGACTGGGGCAGCAAGGTTACCATACCATCCGG was 1.25; that for CGTCCAAGGTCAAGGTCAGTCAAAGAGACTCGAA was 4.84. The value for CTCGAAAGGTCGGTTGGGGTGAGTATACGGATAA was 3.24; that for ATCTCTAGGTAACCAAGTTCAATGAATGCCGAAC was 4.66. CCTTACGGCTCACGAGGTTATAGCACGACGAGCG returned a PBM binding z-score of 0.412. As for TAGCCTAGGGCATGCGGGCCAGTATAGTGTCGGC, the PBM binding z-score was -0.814. The value for AGAAAGAGGTTATTAAGATCAGGGAATTGCGGTC was 2.57. AGAACGAGGGGAATGAGTTGATAGCACGGGTGGC had a PBM binding z-score of 2.09.

Take AATACAGGGTCATAGTAGGCCAGAGTACGCACAG: the PBM binding z-score was determined as 4.63. The value for TCTTGTAGATCAACAGGCGGTTAAGAAAGATCGA was 0.345. With ATACCAAGGTGATCGTGAGGTCGTTAATACTAAC the figure was 3.1. The value for ATCTCTAGGTAAAGTTCAGTGACAGATCGATAGA was 1.63; that for AGAACGTGGGCAATGAGTTGATAGCACGGGTGGC was 0.69; that for CCTACTGGGCCACCAAAGGTCATTGATTCAGTGA was 4.13. In the case of TGAATGAGGTTCAAGATCAGGGAACGTGGCGTCG, the PBM binding z-score came to 1.56.

For CGTCAAAGTTCAACTAAGGTAACGTTAAGCACGC, the PBM binding z-score is 4.69.

AATACAGGGTTACTAGGCCAGAGTAGGTACGAAT yielded a PBM binding z-score of 0.824.

Consider AGAACGAGGGCCCGCTGAGTTGATAGCAGAGTAG, for which the PBM binding z-score is -1.03. For the sequence CGTCCAAGATCATAGGAGGTCAGTGAAGACAGAT, the PBM binding z-score worked out at 2.63. The value for CAAACTAGATCACCGGAAGGTCAAAGTCCGCATG was 3.03; that for ATATGTAGGTTAAGGGTCATCCAGGTTGGTTCGC was 5.91; that for AGAACGAGGGCACGCTGAGTTGCTAGCAGAGTAG was 1.18. ATATGGAGGTTATCGGGTCATTCAGTTTGCGCAT gave a PBM binding z-score of 5.78.

On to CCGACTGGGGCATTAGGTTACCATAAGCCAGCCC, for which the PBM binding z-score was -0.353. The value for ATACCAAGGTGACCGTGAGGTCGTTGATACTAAC was 4.04. The value for CCTACTGGGCCATCACGTCATTGATATCAACGTT was -0.314.

In turn, TCATATAGGTAAACAGTTGAAAGTCCGTAAGTTA registered a PBM binding z-score of 1.13. The value for AATACAGGGTCACTAGGCCACAGTAGGTACGAAT was 4.27; that for AGAATGAGGTTTCCAAAGATCAGGGAAACGCTTG was -0.555.
